# Assay outcomes from PubChem.
# NIH3T3 tox – cytotoxic compounds in NIH 3T3 cells; AID 1345082; NIH 3T3 viability, CellTiter-Glo ATP luminescence, 48-72 h; Potency, µM (doses to about 96.7 µM), inactives show at the highest dose activity change, negative = cytotoxicity, most hits filed as inhibitors; 94,000 compounds, 4.3% hits; further: nearly all actives have a fitted effect of over 55% in size
#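 Cytotoxicity is measured as loss of cellular ATP: NIH 3T3 cells (400/well) are exposed to compound for 48 or 72 hr at 37 °C, then CellTiter-Glo luminescence is imaged after 10 min at room temperature.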
# GPT2 inh – blocks human glutamate pyruvate transaminase 2. Q8TD30. Recombinant GPT2, coupled pyruvate oxidase/HRP Amplex Red fluorescence. Potency, µM (series often up to 57.7 µM), for inactives: at the top dose activity change, negative = inhibition, hits mostly inhibitors. 100,000 compounds, 0.25% hits; further: nearly all actives have a fitted effect of over 60% in size
#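 Inhibition is scored from Amplex Red fluorescence generated when pyruvate oxidase and HRP act on pyruvate released by GPT2. Reactions contain 10ng/uL enzyme, 250uM a-KG and 2mM L-alanine and run 30 min at room temperature.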
# HEK293 tox – kills HEK 293 cells; Potency, µM (doses to about 115 µM), inactives show at the highest dose activity change, negative = cytotoxicity, hits mostly inhibitors; HEK 293 viability, ATP luminescence (CellTiter-Glo), 48-72 h; 94,000 compounds, 6.6% hits; AID 1345083; further: nearly all actives have a fitted effect of over 60% in size
#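 Luminescence from cellular ATP, measured with CellTiter-Glo, indicates HEK 293 viability. Cells plated at 250 cells/well are treated with compound for 48 or 72 hr at 37 degree Celsius before reagent addition.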
# hNpr1 antagonist – blocks ANP-stimulated signaling of human Npr1 receptor | AID 1347048 | P16066 | Potency, µM (top dose mostly 46.3 µM), inactives show at the top dose activity change, negative = inhibition, most hits filed as inhibitors | HEK293 hNpr1 GloSensor cGMP, ANP-stimulated luminescence | 76,000 compounds, 1.6% hits; calls by dose curve; further: nearly all actives have a fitted effect of over 60% in size
# Target sequence (P16066 whole entry, looked up): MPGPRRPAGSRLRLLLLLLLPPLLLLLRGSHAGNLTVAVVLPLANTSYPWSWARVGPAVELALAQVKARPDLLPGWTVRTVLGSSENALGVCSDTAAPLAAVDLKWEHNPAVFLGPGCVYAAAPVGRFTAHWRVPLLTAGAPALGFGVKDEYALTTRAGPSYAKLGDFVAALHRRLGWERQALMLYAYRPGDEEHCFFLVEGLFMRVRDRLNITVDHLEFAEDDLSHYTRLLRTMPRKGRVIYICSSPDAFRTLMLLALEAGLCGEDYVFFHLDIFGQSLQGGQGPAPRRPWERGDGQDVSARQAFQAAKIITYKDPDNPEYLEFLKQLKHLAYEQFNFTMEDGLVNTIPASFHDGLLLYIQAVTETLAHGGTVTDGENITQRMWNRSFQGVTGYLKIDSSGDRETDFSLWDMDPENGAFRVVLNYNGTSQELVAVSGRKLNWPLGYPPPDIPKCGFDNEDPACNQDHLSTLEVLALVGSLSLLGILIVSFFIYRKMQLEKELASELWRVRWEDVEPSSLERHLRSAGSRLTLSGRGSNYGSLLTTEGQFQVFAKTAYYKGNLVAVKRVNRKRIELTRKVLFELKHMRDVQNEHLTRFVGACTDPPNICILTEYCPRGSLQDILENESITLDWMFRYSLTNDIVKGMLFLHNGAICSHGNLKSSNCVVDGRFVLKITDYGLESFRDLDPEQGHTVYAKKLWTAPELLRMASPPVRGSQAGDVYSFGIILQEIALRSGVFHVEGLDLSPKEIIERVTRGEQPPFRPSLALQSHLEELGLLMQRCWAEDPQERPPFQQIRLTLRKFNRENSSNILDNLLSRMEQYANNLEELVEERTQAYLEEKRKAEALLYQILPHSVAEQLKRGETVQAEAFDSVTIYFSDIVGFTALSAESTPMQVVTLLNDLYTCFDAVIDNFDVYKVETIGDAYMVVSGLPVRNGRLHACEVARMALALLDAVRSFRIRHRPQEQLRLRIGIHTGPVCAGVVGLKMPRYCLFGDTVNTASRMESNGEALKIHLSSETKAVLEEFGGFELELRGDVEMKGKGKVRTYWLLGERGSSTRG
#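 Compound pre-incubated 30 min at room temperature on GloSensor-loaded HEK293 cells stably carrying hNpr1 and the pGS-40F cGMP biosensor. Stimulation uses hNppA at 0.1 nM final; luminescence is taken at baseline and 20 min post-agonist.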
# FLuc inh – blocks purified firefly luciferase enzyme activity; P08659; purified P. pyralis luciferase, luminescence, biochemical; 76,000 compounds, 2.5% hits; Potency, µM (doses to about 115 µM), hits mostly inhibitors; further: nearly all actives have a fitted effect of over 65% in size
#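 Purified P. pyralis luciferase (10nM final) in 50mM Tris acetate pH 7.5, 10mM Mg acetate, 0.01% Tween-20, 0.05% BSA with 10uM D-luciferin and 10uM ATP. Compounds titrated qHTS. Luminescence imaged on CCD.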
# Numbers without * were called inactive; i = inactive; ? = inconclusive; nt = not tested or not shown; [ ] = remark or other dose. Hits are enriched below; roughly 10% of the tested compounds scored in any of these assays. Unless noted, the call rests on the fitted dose curve; in most records, active means well fitted curve in the direction sought with a large enough effect; inconclusive means small, poorly fitted or top-dose-only effect, or another doubt; inactive means no such curve, though single readings can be large; an effect the other way counts as inactive or inconclusive. On the % scale 0 is the no-effect control and ±100 the full control effect; potency means the concentration at half of the fitted maximal effect.
SMILES,NIH3T3 tox,GPT2 inh,HEK293 tox,hNpr1 antagonist,FLuc inh
CN(Cc1ccccc1)Cc1cc(C[C@H]2CNCC[C@H]2CC(=O)NC2CCCCC2)no1,79.4µM*,-17.5%,?,-3.0%,i
CCCc1ncncc1C(=O)N1CCc2onc(-c3ccccc3F)c2C1,-0.3%,i,-2.7%,5.2%,i
Cc1nonc1CC(=O)N1CCCC(CNS(=O)(=O)c2cccs2)C1 (stereo not given),-3.0%,2.9%,-11.1%,0.2%,i
O=S(=O)(c1cccc(F)c1)N1CCC(OC2CCN(Cc3ccccc3)CC2)CC1,-25.7%,i,-5.4%,0.0%,i
CC(C)Cn1nc2n(c1=O)CCN(S(=O)(=O)c1ccc(C(C)(C)C)cc1)CC2,?,-4.6%,?,-3.5%,i
CC(=O)N1CCN(C(=O)c2cc(-c3cccc(C(F)(F)F)c3)nc3c2cnn3C)CC1,?,?,-19.3%,nt,nt
CCOC(=O)[C@@H]1[C@@H](O)C(=O)N(Cc2ccccc2)C12CCN(C(=O)C1CCC1)CC2,?,nt,3.0%,nt,nt
CN(Cc1ccccc1)C(=O)CN1C(=O)COc2ccc(C(=O)COc3ccccc3F)cc21,-29.6%,-27.0%,50.1µM*,-1.9%,i
CCC1Oc2ccc(NS(=O)(=O)c3ccc(Cl)cc3)cc2CN(Cc2ccc(F)cc2)C1=O (stereo not given),14.1µM*,i,?,-23.5%,i
CN1C[C@@H](NC(=O)c2ccccn2)C[C@H]1c1nc(-c2ccc3ccccc3c2)no1,?,4.7%[88.5 µM],?,-3.4%[70.6 µM],31.6µM*
COc1cccc(CNC(=O)c2ccc3oc(-c4cccnc4)nc3c2)c1,?,-18.4%,?,nt,nt
CCC1(N2CCN(S(=O)(=O)c3ccc4c(c3)CCCC4)CC2)CCN(C(=O)NC)C1 (stereo not given),-24.1%,i,?,-12.7%,i
COc1ccc(C(=O)NC2CCN(Cc3cccc(-c4cccc(C)c4)c3)CC2)cc1,?,1.6%,35.5µM*,nt,nt
COc1ccc(CN2Cc3cc(NC(=O)c4ccccc4OC)ccc3OCC2=O)c(OC)c1,25.1µM*,i,39.8µM*,-14.6%,i
CN1CCN(C(=O)c2cc(-c3cccnc3)nc3c2cnn3C)CC1,-11.9%[138 µM],i,i,nt,nt
CCCCCNC(=O)C1CCN(C(=O)c2ccc(-c3cncnc3)cc2)CC1,?,i,0.3%,nt,nt
COc1ccccc1-c1cccc(CN2CCCC(C(=O)NCc3ccc4c(c3)OCO4)C2)c1 (stereo not given),?,3.7%,35.5µM*,nt,nt
Cc1ccc(C)c(S(=O)(=O)N2CCCC(CO)(Cc3cccc(Cl)c3)C2)c1 (stereo not given),?,1.0%,?,-14.8%,i
CC1CCCN(C(=O)c2cc(-c3ccc(C(F)(F)F)cc3)nc3c2cnn3C)C1 (stereo not given),?,nt,44.7µM*,nt,nt
Cc1noc(C)c1-c1cc(-c2cccc(N3CCOCC3)c2)cn2cncc12,17.8µM*,-11.8%[88.5 µM],?,-8.4%[70.6 µM],i
OC[C@@H]1CN(C2CCCC2)C[C@H]1c1nc(-c2cccnc2)no1,-0.5%,i,-5.6%,-1.8%,31.6µM*
OC[C@@H]1CN(C2CCCC2)C[C@H]1c1nc(-c2ccncc2)no1,-12.3%,i,i,-2.3%,25.1µM*
CC1(C(=O)N2CCOCC2)CN(Cc2ccccc2)Cc2ccc(Nc3ccccc3)nc21 (stereo not given),?,?,?,-11.2%,i
Cc1ccc(CCCN2CCCC(COc3ccccc3C(=O)NC(C)C)C2)o1 (stereo not given),?,-24.7%,?,1.1%,i
O=C(Nc1ccc(Oc2ccccc2)cc1)O[C@@H]1CO[C@H]2[C@@H]1OC[C@@H]2NC(=O)c1cnccn1,-8.8%,i,?,-24.8%,i
SMILES,NIH3T3 tox,GPT2 inh,HEK293 tox,hNpr1 antagonist,FLuc inh
O=C(NCc1ccccc1)c1nc2cccnc2n(CCc2ccccc2)c1=O,?,-6.9%,?,nt,nt
COc1ccc2ccc(OCc3nc(C(=O)N(C)CC(C)O)co3)cc2c1 (stereo not given),?,-28.9%,?,?,i
Oc1cccc(-c2cc(-c3ccncc3)c3cncn3c2)c1,?,-4.5%[88.5 µM],?,-18.3%[70.6 µM],i
CCC(C)NC(=O)CNC(=O)c1ccc(-c2cccc(C(F)(F)F)c2)cc1 (stereo not given),-24.0%,-10.2%,35.5µM*,nt,nt
Cc1ccccc1N(C)C1CN(Cc2ccc(C(F)(F)F)cc2)C1,?,3.0%,100µM*,nt,nt
COc1ncccc1CNC[C@H]1Cn2c(-c3ccc(Cl)cc3)cnc2CO1,89.1µM*,i,?,-24.4%[70.6 µM],i
CCCC(C)C(=O)N1CCc2[nH]nc(C(=O)NCCCc3ccccc3)c2C1 (stereo not given),39.8µM*,i,35.5µM*,nt,nt
O=C1NCc2ccccc2CC12CCCN2Cc1cc(F)ccc1F (stereo not given),?,0.5%,35.5µM*,nt,nt
CN1CC(C(=O)NCc2cccc(F)c2)NC1=O (stereo not given),-21.9%[138 µM],0.2%[88.5 µM],-28.3%[172 µM],nt,nt
CCCCCNC(=O)c1cc(-c2ccccc2OC)nc2c1cnn2C,?,nt,-29.7%,nt,nt
O=C1CC(c2ccccc2)N(C(=O)CCc2ccccc2)CCCCCN1 (stereo not given),-21.6%,i,1.3%,3.6%,i
CN(c1ccccc1)c1cc(=O)c2ccnc(-c3ccncc3)c2o1,25.1µM*,-10.4%[88.5 µM],-18.5%[172 µM],1.8%[70.6 µM],i
COc1cccc(-c2cn3cc(C(=O)N(C)C)nc3s2)c1,?,i,?,nt,nt
COc1ccc(CNC2(Cc3cc(CN(C)Cc4ccccc4)on3)COC2)c(O)c1,1.0%[138 µM],1.6%[88.5 µM],-0.4%[172 µM],-3.0%[70.6 µM],i
CC(C)C(=O)N1Cc2ccccc2OC2(CCN(C(C)C)CC2)C1,-25.1%,2.5%,-10.6%,-3.7%,i
CC(C)CCNC(=O)c1c(OCC2CC2)cc(=O)n2c1CCCCC2,35.5µM*,i,?,-0.8%,i
O=[S+]([O-])(c1ccccc1)N1CC2(COCCN(Cc3ccc(Cl)cc3)C2)C1,?,2.0%[88.5 µM],?,-9.1%[70.6 µM],i
C=CCNC(=O)[C@@H]1Cc2cn(Cc3cccnc3)c3cccc(c23)[C@H](CC(C)C)N1,?,3.2%[88.5 µM],50.1µM*,-18.4%[70.6 µM],i
COC1CCC(C(=O)N2CCc3c(n(CCOc4ccccc4)n(-c4ccccc4)c3=O)C2)CC1 (stereo not given),20µM*,-9.9%,-7.2%,1.1%,i
Cc1ccc(-c2noc([C@@H]3C[C@H](NS(=O)(=O)c4ccc5ccccc5c4)CN3C)n2)cc1,?,1.4%,?,-22.3%,20µM*
CC(C)NC(=O)c1cc(-c2ccc([S+](C)(=O)[O-])cc2)c2cccn2n1,?,4.7%,?,nt,nt
Cc1ccc(C(=O)NC2CCN(c3ccc4nnc(C)n4n3)CC2)cc1,-14.4%,nt,i,nt,nt
Cc1ccccc1-c1[nH]nc2ncc(-c3ccccc3O)nc12,?,2.1%[88.5 µM],63.1µM*,-15.4%[70.6 µM],i
